According to PubChem BioAssay (NCATS):
Records with an inconclusive call do not appear. Calls of active or inactive are those of the source. Calls come from the whole dose curve; as a rule, active = well fitted curve in the direction sought with a large enough effect; inconclusive = small, poorly fitted or top-dose-only effect, or effect the other way, or another doubt; inactive = no such curve, though single readings can be large or run the other way.

Assay: qHTS Assay for Identification of Small Molecule Agonists for NFkB Signaling Pathway. (AID 624478);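 note: compounds tested together with TNF alpha at its EC50 of 10 pM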
Details: NFkB pathway reporter cell assay, agonist mode, cells co-stimulated with 10 pM TNF alpha; series mostly up to 46.1 µM
Description: The TNF alpha/NFkB signaling pathway was assayed in NFkB-bla cells (Invitrogen), a ME-180 cervical carcinoma line containing a stably integrated beta-lactamase reporter gene controlled by a NFkB response element. This reporter is induced by TNF alpha at 10 pM EC50 and inhibited by the proteosome inhibitor MG-132 at approximately 100 nM IC50. The assay was screened at the EC50 of TNF alpha activation to identify activators of TNF alpha/NFkB signaling
Cells were trypsinized, washed in assay medium (AM, OPTI MEM with 0.5% fetal bovine serum, 0.1 mM nonessential amino acids, 1 mM sodium pyruvate, 10mM HEPES pH 7.3, 100U/ml penicillin, and 100 ug/ml streptomycin) and plated at 1000 cells/5 uL/well into black clear-bottom 1536 well plates. After an overnight incubation at 37 C and 5% CO2, 23 nL of compound were delivered by a pin tool, 1 uL of TNF alpha (10 pM final concentration in AM) was added and plates were incubated at 37 C for 5 hrs. One uL of LiveBLAzerTM detector mix (Invitrogen) was added, the plates incubated at room temperature for 2 hrs, and fluorescence intensity at 460 and 530 nm emission was measured at 405 nm excitation by an Envision (Perkin Elmer).

Structure (SMILES) | outcome
C1=CCOCc2cc(ccc2OCCN2CCCC2)Nc2nccc(n2)-c2cccc(c2)OCC1 | inactive
CN1CCN(c2ccc3nc(-c4c(N)c5c(F)cccc5[nH]c4=O)[nH]c3c2)CC1 | inactive
Cc1cc(Nc2cc(NC(=O)c3c(Cl)cccc3Cl)ccn2)nc(N)n1 | inactive
C=C1C(=CC=C2CCC[C@]3(C)[C@@H]([C@H](C)C=C[C@H](C)C(C)C)CC[C@@H]23)C[C@@H](O)C[C@@H]1O | inactive
O=C(NCCS(=O)(=O)c1ccc(C(F)(F)F)cn1)c1ccc(Cl)cc1 | inactive
COc1ccc(C=Cc2cc(OC)c(OC)c(OC)c2)cc1O | inactive
O=C(C=Cc1c(C(=O)O)[nH]c2cc(Cl)cc(Cl)c12)Nc1ccccc1 | inactive
Nc1nc(-c2nn(Cc3ccccc3F)c3ncccc23)nc(N)c1N1CCOCC1 | inactive
CC(C)(O)CCc1ccc(OCc2cc(-c3cccc(OC(F)F)c3)c3ncccc3c2)cc1 | inactive
NC(=O)Nc1cc(-c2cccc(F)c2)sc1C(=O)N[C@H]1CCCNC1 | inactive
CC1(C)OC2=C(C(=O)c3ccccc3C2=O)[C@H](NCc2ccccc2)[C@H]1O | inactive
CC[C@H](CO)Nc1nc(NCc2ccccc2)c2ncn(C(C)C)c2n1 | inactive
Cc1ccc(-c2ncn(-c3ccc(Nc4nccc(-c5cccc(N6CCOCC6)c5)n4)cc3)n2)cn1 | inactive
O=C(O)[C@H](Cc1c[nH]c2ccccc12)N1C(=O)c2ccccc2C1=O | inactive
C1Cc2[nH]nc(-c3nn[nH]n3)c2C1 | inactive
CN1CC[C@@H](c2c(O)cc(O)c3c(=O)cc(-c4ccccc4Cl)oc23)[C@@H](O)C1 | inactive
O=C(NC1CCNCC1)c1[nH]ncc1NC(=O)c1c(Cl)cccc1Cl | inactive
COc1cc2c(Oc3ccc(NC(=O)C4(C(=O)Nc5ccc(F)cc5)CC4)cc3F)ccnc2cc1OCCCN1CCOCC1 | inactive
Cc1[nH]c2ccccc2c1CCNCc1ccc(C=CC(=O)NO)cc1 | inactive
Cc1ccc(C(N)=O)cc1Nc1nccc(-c2cn(C(C)C)c3cnccc23)n1 | inactive

Structure (SMILES) | outcome
CC(C)CC(=O)Nc1n[nH]c2c1CN(C(=O)C1CCN(C)CC1)C2(C)C | inactive
CCC[C@H](NC(=O)C(C#N)=Cc1cccc(Br)n1)c1ccccc1 | inactive
CC1(C)CCC(c2ccc(Cl)cc2)=C(CN2CCN(c3ccc(C(=O)NS(=O)(=O)c4ccc(N[C@H](CCN5CCOCC5)CSc5ccccc5)c(S(=O)(=O)C(F)(F)F)c4)cc3)CC2)C1 | inactive
Cc1cnc(-c2cnc(NCCNc3ccc(C#N)cn3)nc2-c2ccc(Cl)cc2Cl)[nH]1 | inactive
C=CCn1c(=O)c2cnc(Nc3ccc(N4CCN(C)CC4)cc3)nc2n1-c1cccc(C(C)(C)O)n1 | inactive
COC(=O)[C@]12CCC(C)(C)C[C@@H]1[C@@H]1C(=O)C=C3[C@@]4(C)C=C(C#N)C(=O)C(C)(C)[C@@H]4CC[C@@]3(C)[C@]1(C)CC2 | inactive
Nc1cc(C(F)(F)F)c(-c2cc(N3CCOCC3)nc(N3CCOCC3)n2)cn1 | inactive
O=c1[nH]nc(Sc2ncc([N+](=O)[O-])s2)n1-c1ccc2c(c1)OCCO2 | inactive
O=C(Nc1cc(C(F)(F)F)cc(C(F)(F)F)c1)c1cc(Cl)ccc1O | inactive
CNc1nccc(-c2cccnc2Oc2cc(C(=O)Nc3cccc(C(F)(F)F)c3)ccc2C)n1 | inactive
C[C@]1(CO)CN(c2cc(C(=O)Nc3ccc4c(c3)-c3c(c(C(N)=O)nn3-c3ccc(F)cc3)CC4)c(Cl)cn2)C[C@@]1(C)CO | inactive
CCN1CCN(CC(=O)Nc2ccc(-c3cccc4c(=O)cc(N5CCOCC5)oc34)c3sc4ccccc4c23)CC1 | inactive
COc1cc2ncn(-c3cc(OCc4ccccc4C(F)(F)F)c(C(N)=O)s3)c2cc1OC | inactive
Cc1cc(Nc2cc(N3CCN(C)CC3)nc(C=Cc3ccccc3)n2)n[nH]1 | inactive
CN1CCC(CNc2ccc3ncc(-c4cccc(OC(F)(F)F)c4)n3n2)CC1 | inactive
COc1cc2c(Oc3ccc4[nH]c(C)cc4c3F)ncnc2cc1OCCCN1CCCC1 | inactive
CC(C)c1ccccc1Cc1cc(C(=O)Nc2ccc(S(=O)(=O)c3ccccc3C(C)(C)C)cc2)c(O)c(O)c1O | inactive
O=C(O)c1ccc2cc(-c3ccc(O)c(C45CC6CC(CC(C6)C4)C5)c3)ccc2c1 | inactive
COc1cc2ncnc(Nc3ccc(F)c(Cl)c3)c2cc1NC(=O)C=CCN1CCCCC1 | inactive
COc1ccc(OC)c(-c2nnc3ccc(-c4ccc(OC)c(O[C@@H]5CCOC5)c4)nn23)c1 | inactive
